Measured values as given in PubChem BioAssay (NCI).
The panel holds about 79,000 compounds, 15% with a hit somewhere; the sample as a whole holds those more often. The source made the active and inactive calls. Cut-off read from the data, not from the text of the source: active = growth inhibition above about 70%; inactive = the rest.

Experiments:
[1] = NCI Yeast Anticancer Drug Screen. Data for the rad52 strain (AID 147);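 note: 0% = growth of vehicle-treated control cultures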; details: S. cerevisiae rad52 mutant growth inhibition, stronger effect = higher value
In short: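 Here a repair-compromised yeast strain receives each compound; its growth is then quantified and normalised to vehicle-only controls.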

[2] = NCI Yeast Anticancer Drug Screen. Data for the wt1 strain (AID 149);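 note: 0% = growth of vehicle-treated wt1 cultures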; details: S. cerevisiae wt1 strain (SPY 50644) growth inhibition, stronger effect = higher value
In short: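 The wt1 strain was treated with compounds, and growth was compared with vehicle-treated cultures to give inhibition.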

[3] = NCI Yeast Anticancer Drug Screen. Data for the rad50EPP+ strain (AID 151);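 note: 0% = growth of vehicle-treated control cultures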; details: S. cerevisiae rad50 mutant strain, stronger effect = higher value
In short: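 Read-out is yeast growth inhibition relative to vehicle; cells used were the rad50EPP+ strain.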

[4] = NCI Yeast Anticancer Drug Screen. Data for the mgt1 strain (AID 153); details: S. cerevisiae mgt1 mutant growth inhibition, stronger effect = higher value
In short: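 Measured: inhibition of mgt1 yeast growth by compound, normalized to vehicle-treated cultures.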

[5] = NCI Yeast Anticancer Drug Screen. Data for the rad50 strain (AID 155);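 note: 0% = growth of vehicle-only cultures of the same strain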; details: S. cerevisiae rad50 strain growth inhibition, stronger effect = higher value
In short: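 Cells are treated with compound, grown, and their growth is then scored against vehicle-only cultures of the same repair-deficient yeast strain.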

[6] = NCI Yeast Anticancer Drug Screen. Data for the mec2-1 strain (AID 157); details: S. cerevisiae mec2-1 strain, stronger effect = higher value
In short: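 Using mec2-1 yeast: add compound, measure growth, express inhibition versus vehicle-treated cultures.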

[7] = NCI Yeast Anticancer Drug Screen. Data for the rad14 strain (AID 159);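 note: 0% = growth of vehicle-treated control cultures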; details: S. cerevisiae rad14 strain growth inhibition, stronger effect = higher value
In short: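 Readout: yeast growth inhibition, referenced to vehicle-only cultures. Strain bears a defined alteration in DNA damage repair.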

[8] = NCI Yeast Anticancer Drug Screen. Data for the sgs1 mgt1 strain (AID 161);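 note: 0% = growth of cultures given vehicle only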; details: S. cerevisiae sgs1 mgt1 strain, stronger effect = higher value
In short: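 Percent growth inhibition was derived by comparing compound-exposed mutant yeast with vehicle-exposed cultures. The strain carries alterations in DNA damage repair.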

[9] = NCI Yeast Anticancer Drug Screen. Data for the CLN2oe strain (AID 163);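 note: 0% = growth of vehicle-only control cultures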; details: S. cerevisiae CLN2oe strain, stronger effect = higher value
In short: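 Whole-cell yeast growth assay. A strain engineered for altered cell-cycle control received compound, and inhibition relative to vehicle-treated cultures was recorded.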

[10] = NCI Yeast Anticancer Drug Screen. Data for the cln2 rad14 strain (AID 165);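 note: 0% = growth equal to vehicle treated cultures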; details: S. cerevisiae cln2 rad14 strain, stronger effect = higher value
In short: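 Yeast strain cln2 rad14, bearing defects in cell cycle control and DNA repair, serves as the test system; values reflect growth inhibition compared with vehicle.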

[11] = NCI Yeast Anticancer Drug Screen. Data for the bub3 strain (AID 167); details: S. cerevisiae bub3 mutant strain, stronger effect = higher value
In short: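 Part of a panel of yeast mutants defective in DNA damage repair or cell cycle regulation. Each strain is grown with compound, and inhibition is calculated relative to solvent-treated cultures.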

[12] = NCI Yeast Anticancer Drug Screen. Data for the wt2 strain (AID 169);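 note: 0% = growth of vehicle-treated yeast cultures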; details: S. cerevisiae wt2 strain growth inhibition, stronger effect = higher value
In short: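 Treated yeast vs. vehicle-treated yeast: growth inhibition determined.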

[13] = NCI Yeast Anticancer Drug Screen. Data for the mlh1 strain (AID 171);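 note: 0% = growth of vehicle-treated control cultures of the same strain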; details: S. cerevisiae mlh1 strain growth inhibition, stronger effect = higher value
In short: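 A yeast strain with a defined genetic lesion serves as the test organism. Cultures receive compound or vehicle, and growth is measured.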

[14] = NCI Yeast Anticancer Drug Screen. Data for the sgs1 strain (AID 173);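 note: 0% = growth of vehicle-only control cultures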; details: S. cerevisiae sgs1 mutant, stronger effect = higher value
In short: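 A genetically defined yeast mutant is incubated with the test compound, and its growth is compared to that of the same strain given vehicle.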

[15] = NCI Yeast Anticancer Drug Screen. Data for the mlh1 rad18 strain (AID 175); details: S. cerevisiae mlh1 rad18 strain growth inhibition, stronger effect = higher value
In short: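 Steps: expose repair-defective yeast to compound; measure growth; express inhibition against vehicle-treated controls.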

[16] = NCI Yeast Anticancer Drug Screen. Data for the rad18 strain (AID 177); details: S. cerevisiae rad18 mutant growth inhibition, stronger effect = higher value
In short: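 Measured value is growth inhibition of a yeast strain bearing a DNA repair alteration, referenced to vehicle-treated cells.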

[17] = at 5.0 µM (retest, dose inferred, filed as 0.5)
[18] = at 50.0 µM (retest, dose inferred, filed as 5.0)

Measured: growth inhibition

[N-]=[N+]=NC1(c2ccccc2)C(=O)Nc2ccccc2C1=O (stereo unspecified)
inactive: [1]; at 1.2 µM -2% | [1]; at 3.7 µM 0% | [1]; at 11.0 µM 4% | [1]; at 33.0 µM 20% | [1]; at 100.0 µM 49% | [2]; at 1.2 µM -4% | [2]; at 3.7 µM -2% | [2]; at 11.0 µM -3% | [2]; at 33.0 µM 4% | [2]; at 100.0 µM 22% | [3]; at 1.2 µM 0% | [3]; at 3.7 µM 3% | [3]; at 11.0 µM 6% | [3]; at 33.0 µM 9% | [3]; at 100.0 µM 7% | [4]; at 1.2 µM -3% | [4]; at 3.7 µM -6% | [4]; at 11.0 µM 8% | [4]; at 33.0 µM 2% | [4]; at 100.0 µM 27% | [5]; at 1.2 µM -4% | [5]; at 3.7 µM -2% | [5]; [17] -4% | [5]; at 11.0 µM -20% | [5]; at 33.0 µM 17% | [5]; [18] 14% | [5]; at 50.0 µM 67% | [5]; at 100.0 µM 37% | [6]; at 1.2 µM 2% | [6]; at 3.7 µM 2% | [6]; [17] -23% | [6]; at 11.0 µM 6% | [6]; at 33.0 µM 19% | [6]; [18] 1% | [6]; at 100.0 µM 33% | [7]; at 1.2 µM -3% | [7]; at 3.7 µM -1% | [7]; at 11.0 µM 8% | [7]; at 33.0 µM 12% | [7]; at 100.0 µM 21% | [8]; [17] -20% | [8]; [18] 16% | [8]; at 50.0 µM 67.7% | [9]; at 1.2 µM -5% | [9]; at 3.7 µM -5% | [9]; at 11.0 µM 3% | [9]; at 33.0 µM 35% | [9]; at 100.0 µM 61% | [10]; [17] -3% | [10]; [18] 29% | [11]; at 1.2 µM -4% | [11]; at 3.7 µM -1% | [11]; [17] -28% | [11]; at 11.0 µM 18% | [11]; at 33.0 µM 41% | [11]; [18] 61% | [11]; at 100.0 µM 59% | [12]; at 1.2 µM -3% | [12]; at 3.7 µM -2% | [12]; at 11.0 µM 1% | [12]; at 33.0 µM 13% | [12]; at 100.0 µM 22% | [13]; at 1.2 µM -2% | [13]; at 3.7 µM -5% | [13]; at 11.0 µM 1% | [13]; at 33.0 µM 12% | [13]; at 100.0 µM 17% | [14]; at 1.2 µM -1% | [14]; at 3.7 µM 2% | [14]; at 11.0 µM 9% | [14]; at 33.0 µM 27% | [14]; at 100.0 µM 39% | [15]; [17] -22% | [15]; [18] 46% | [15]; at 50.0 µM 58% | [16]; at 1.2 µM -2% | [16]; at 3.7 µM 1% | [16]; at 11.0 µM 7% | [16]; at 33.0 µM 19% | [16]; at 100.0 µM 50%
active: [6]; at 50.0 µM 81.3% | [10]; at 50.0 µM 81.1% | [11]; at 50.0 µM 75.5%

CC(C)OC(=O)NNc1cccc(Cl)c1
inactive: [1]; at 1.2 µM 1% | [1]; at 3.7 µM 10% | [1]; at 11.0 µM 57% | [2]; at 1.2 µM 1% | [2]; at 3.7 µM 8% | [2]; at 11.0 µM 35% | [3]; at 1.2 µM 6% | [3]; at 3.7 µM 33% | [4]; at 1.2 µM 0% | [4]; at 3.7 µM 7% | [5]; at 1.2 µM 4% | [5]; at 3.7 µM 26% | [5]; [17] 13% | [6]; at 1.2 µM 0% | [6]; at 3.7 µM 11% | [6]; [17] 21% | [6]; at 11.0 µM 55% | [7]; at 1.2 µM 4% | [7]; at 3.7 µM 12% | [8]; [17] 27% | [9]; at 1.2 µM -7% | [9]; at 3.7 µM -6% | [9]; at 11.0 µM 17% | [9]; at 33.0 µM 53% | [10]; [17] 51% | [11]; at 1.2 µM 3% | [11]; at 3.7 µM 44% | [12]; at 1.2 µM 1% | [12]; at 3.7 µM 13% | [13]; at 1.2 µM -1% | [13]; at 3.7 µM 4% | [13]; at 11.0 µM 55% | [14]; at 1.2 µM 2% | [14]; at 3.7 µM 23% | [15]; [17] 69% | [16]; at 1.2 µM 9% | [16]; at 3.7 µM 61%
active: [1]; at 33.0 µM 96% | [1]; at 100.0 µM 97% | [2]; at 33.0 µM 95% | [2]; at 100.0 µM 96% | [3]; at 11.0 µM 93% | [3]; at 33.0 µM 98% | [3]; at 100.0 µM 98% | [4]; at 11.0 µM 87% | [4]; at 33.0 µM 98% | [4]; at 100.0 µM 99% | [5]; at 11.0 µM 98% | [5]; at 33.0 µM 98% | [5]; [18] 95% | [5]; at 50.0 µM 96.1% | [5]; at 100.0 µM 97% | [6]; at 33.0 µM 96% | [6]; [18] 96% | [6]; at 50.0 µM 99.2% | [6]; at 100.0 µM 98% | [7]; at 11.0 µM 76% | [7]; at 33.0 µM 98% | [7]; at 100.0 µM 98% | [8]; [18] 98% | [8]; at 50.0 µM 96.8% | [9]; at 100.0 µM 84% | [10]; [18] 99% | [10]; at 50.0 µM 97.8% | [11]; [17] 83% | [11]; at 11.0 µM 98% | [11]; at 33.0 µM 98% | [11]; [18] 98% | [11]; at 50.0 µM 99% | [11]; at 100.0 µM 98% | [12]; at 11.0 µM 80% | [12]; at 33.0 µM 97% | [12]; at 100.0 µM 98% | [13]; at 33.0 µM 98% | [13]; at 100.0 µM 99% | [14]; at 11.0 µM 97% | [14]; at 33.0 µM 98% | [14]; at 100.0 µM 98% | [15]; [18] 96% | [15]; at 50.0 µM 98% | [16]; at 11.0 µM 98% | [16]; at 33.0 µM 98% | [16]; at 100.0 µM 98%
